The record followed here is paper PMC7862700, “An all-to-all approach to the identification of sequence-specific readers for epigenetic DNA modifications on cytosine”.

Common to all, as to assay: DAPPL (digital affinity profiling via proximity ligation, sequencing); 10 mM Tris-HCl pH 7.5, 50 mM NaCl, 1 mM DTT, 4% glycerol, room temperature, 30 min; GST-TFs on glutathione beads, 16-mer random dsDNA library, 0.1% formaldehyde crosslink after washing; high values mean tight binding
One test concerns the target T1, FEV (Homo sapiens, UniProt Q99581 1-238).
T1 sequence: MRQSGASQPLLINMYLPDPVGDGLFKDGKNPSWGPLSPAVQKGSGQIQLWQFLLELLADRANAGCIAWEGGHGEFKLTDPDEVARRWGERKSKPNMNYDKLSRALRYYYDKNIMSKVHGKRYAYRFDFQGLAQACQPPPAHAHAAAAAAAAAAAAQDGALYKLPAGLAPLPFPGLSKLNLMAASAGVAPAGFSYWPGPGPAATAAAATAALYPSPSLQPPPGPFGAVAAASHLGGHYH
The note with it: protein: recombinant; tags: N-terminal GST; dsDNA, one strand shown. The gist of the method: (§1)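 Yeast served to express human transcription factors as GST fusions, which were then captured on glutathione beads and labelled with DNA barcodes. Pooled with a tag-only sample, they were incubated with 200 nmole of a 16-mer random double-stranded DNA library for 30 min at room temperature in Tris/NaCl/DTT/glycerol buffer, washed, crosslinked with 0.1% formaldehyde, ligated by proximity, amplified by PCR and sequenced. Dividing each hexamer's read frequency for a factor by its frequency for the tag-only sample gives the binding signal.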

Another test deals with ETV5 (Homo sapiens, UniProt P41161 1-510). As to conditions: protein: recombinant; tags: N-terminal GST; dsDNA, one strand shown. In outline: as §1
Chain of ETV5 (P41161 whole entry): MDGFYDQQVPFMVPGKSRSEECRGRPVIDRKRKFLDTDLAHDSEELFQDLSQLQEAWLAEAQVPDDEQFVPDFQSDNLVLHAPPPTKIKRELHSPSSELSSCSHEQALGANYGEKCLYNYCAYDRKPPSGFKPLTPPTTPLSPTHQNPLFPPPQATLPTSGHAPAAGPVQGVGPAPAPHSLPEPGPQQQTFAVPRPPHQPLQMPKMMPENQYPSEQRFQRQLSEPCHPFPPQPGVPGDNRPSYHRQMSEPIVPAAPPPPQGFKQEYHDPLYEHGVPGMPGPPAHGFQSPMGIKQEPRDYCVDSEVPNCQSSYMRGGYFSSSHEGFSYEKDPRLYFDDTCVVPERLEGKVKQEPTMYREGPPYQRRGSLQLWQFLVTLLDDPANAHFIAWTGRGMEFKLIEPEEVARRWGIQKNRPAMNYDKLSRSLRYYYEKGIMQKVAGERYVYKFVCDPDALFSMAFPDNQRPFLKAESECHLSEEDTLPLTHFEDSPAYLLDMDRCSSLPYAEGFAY
A further test has as its target HSF1 (Homo sapiens, UniProt Q00613 1-529). The note with it: protein: recombinant; tags: N-terminal GST; chain copies: 3; dsDNA, one strand shown. In outline:
as §1

The target of a further test is T2, SPIC (Homo sapiens, UniProt Q8N5J4 1-248).
T2 sequence: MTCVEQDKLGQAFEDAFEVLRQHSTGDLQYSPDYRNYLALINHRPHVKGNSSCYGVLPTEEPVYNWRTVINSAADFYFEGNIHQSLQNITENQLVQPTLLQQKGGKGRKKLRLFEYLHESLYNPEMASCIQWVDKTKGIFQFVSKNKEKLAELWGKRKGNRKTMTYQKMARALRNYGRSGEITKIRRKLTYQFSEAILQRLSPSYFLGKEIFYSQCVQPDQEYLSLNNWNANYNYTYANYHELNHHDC
The note with it: protein: recombinant; tags: N-terminal GST; dsDNA, one strand shown. In outline:
as §1

In the next test the target is ELF4 (Homo sapiens, UniProt Q99607 1-663). As to conditions: protein: recombinant; tags: N-terminal GST; dsDNA, one strand shown. The gist of the method:
as §1

Another test addresses T3, ELK4 (Homo sapiens, UniProt P28324-2 1-405).
T3 sequence: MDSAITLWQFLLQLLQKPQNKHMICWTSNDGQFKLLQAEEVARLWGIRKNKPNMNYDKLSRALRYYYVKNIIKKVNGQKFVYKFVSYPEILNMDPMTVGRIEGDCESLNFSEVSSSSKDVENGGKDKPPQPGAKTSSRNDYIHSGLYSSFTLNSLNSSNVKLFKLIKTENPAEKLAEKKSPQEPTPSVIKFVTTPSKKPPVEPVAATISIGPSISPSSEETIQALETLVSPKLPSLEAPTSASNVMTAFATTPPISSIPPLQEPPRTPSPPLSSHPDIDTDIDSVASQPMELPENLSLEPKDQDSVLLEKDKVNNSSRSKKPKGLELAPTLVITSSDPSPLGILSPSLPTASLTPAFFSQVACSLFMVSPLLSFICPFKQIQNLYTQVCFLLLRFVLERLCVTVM
As to conditions: protein: recombinant; tags: N-terminal GST; dsDNA, one strand shown. In outline:
as §1

The next test has as its target T4, ETV2 (Homo sapiens, UniProt O00321 1-342).
T4 sequence: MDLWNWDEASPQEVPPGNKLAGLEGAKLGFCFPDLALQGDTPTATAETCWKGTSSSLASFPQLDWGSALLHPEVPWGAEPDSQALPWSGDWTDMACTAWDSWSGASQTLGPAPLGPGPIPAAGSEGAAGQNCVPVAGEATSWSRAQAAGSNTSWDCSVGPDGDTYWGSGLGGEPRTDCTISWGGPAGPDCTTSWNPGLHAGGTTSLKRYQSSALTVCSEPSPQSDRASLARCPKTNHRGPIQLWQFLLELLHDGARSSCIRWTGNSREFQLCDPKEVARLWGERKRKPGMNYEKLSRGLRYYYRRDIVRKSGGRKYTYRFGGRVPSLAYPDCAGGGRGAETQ
The note with it: protein: recombinant; tags: N-terminal GST; dsDNA, one strand shown. In outline: as §1

In the next test the target is T5, ELF3 (Homo sapiens, UniProt P78545 1-371).
T5 sequence: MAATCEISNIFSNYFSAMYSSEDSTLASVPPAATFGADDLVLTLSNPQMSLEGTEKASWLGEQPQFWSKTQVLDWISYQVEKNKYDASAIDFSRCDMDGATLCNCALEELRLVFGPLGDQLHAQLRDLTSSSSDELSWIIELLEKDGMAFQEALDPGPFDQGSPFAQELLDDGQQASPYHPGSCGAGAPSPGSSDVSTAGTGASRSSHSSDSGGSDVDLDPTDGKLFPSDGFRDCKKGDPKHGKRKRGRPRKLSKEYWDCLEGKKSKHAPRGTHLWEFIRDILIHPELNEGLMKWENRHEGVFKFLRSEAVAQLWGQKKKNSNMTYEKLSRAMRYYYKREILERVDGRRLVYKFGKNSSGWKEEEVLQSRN
As to conditions: protein: recombinant; tags: N-terminal GST; dsDNA, one strand shown. The gist of the method: as §1

The target in another test is CRX (Homo sapiens, UniProt O43186 1-299). The note with it: protein: recombinant; tags: N-terminal GST; dsDNA, one strand shown. In outline:
as §1

A further test has as its target ETV1 (Homo sapiens, UniProt P50549 1-477). The note with it: protein: recombinant; tags: N-terminal GST; dsDNA, one strand shown. The gist of the method: as §1
The target in the next test is T6, ERF (Homo sapiens, UniProt P50548 1-548).
T6 sequence: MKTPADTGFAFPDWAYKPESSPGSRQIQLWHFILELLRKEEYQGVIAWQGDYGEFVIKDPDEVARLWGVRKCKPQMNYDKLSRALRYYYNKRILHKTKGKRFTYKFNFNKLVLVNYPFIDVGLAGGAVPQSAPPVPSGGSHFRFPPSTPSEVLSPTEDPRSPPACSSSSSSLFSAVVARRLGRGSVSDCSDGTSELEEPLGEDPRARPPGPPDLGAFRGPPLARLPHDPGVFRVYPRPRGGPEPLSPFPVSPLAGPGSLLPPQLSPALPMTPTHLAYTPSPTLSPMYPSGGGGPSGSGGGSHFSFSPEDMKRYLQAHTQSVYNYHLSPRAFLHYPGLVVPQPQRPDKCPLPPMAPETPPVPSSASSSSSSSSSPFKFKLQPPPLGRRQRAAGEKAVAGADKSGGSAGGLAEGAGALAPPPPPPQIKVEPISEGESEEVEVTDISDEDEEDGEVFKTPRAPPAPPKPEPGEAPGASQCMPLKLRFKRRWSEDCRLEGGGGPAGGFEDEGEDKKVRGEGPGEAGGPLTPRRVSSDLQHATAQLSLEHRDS
The note with it: protein: recombinant; tags: N-terminal GST; dsDNA, one strand shown. In outline:
as §1

In another test the target is T7, ETV3L (Homo sapiens, UniProt Q6ZN32 1-361).
T7 sequence: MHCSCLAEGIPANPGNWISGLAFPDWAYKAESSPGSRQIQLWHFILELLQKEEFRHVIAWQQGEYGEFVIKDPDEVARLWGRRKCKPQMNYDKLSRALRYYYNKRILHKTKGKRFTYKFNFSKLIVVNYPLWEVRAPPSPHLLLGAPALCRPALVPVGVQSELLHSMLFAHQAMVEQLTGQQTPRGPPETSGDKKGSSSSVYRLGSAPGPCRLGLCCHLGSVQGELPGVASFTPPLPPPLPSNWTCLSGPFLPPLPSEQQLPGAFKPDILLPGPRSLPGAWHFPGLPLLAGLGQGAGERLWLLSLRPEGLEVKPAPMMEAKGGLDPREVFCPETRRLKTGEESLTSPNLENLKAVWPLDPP
The note with it: protein: recombinant; tags: N-terminal GST; dsDNA, one strand shown. In outline:
as §1

The next test deals with T8, ETS2 (Homo sapiens, UniProt P15036 1-469).
T8 sequence: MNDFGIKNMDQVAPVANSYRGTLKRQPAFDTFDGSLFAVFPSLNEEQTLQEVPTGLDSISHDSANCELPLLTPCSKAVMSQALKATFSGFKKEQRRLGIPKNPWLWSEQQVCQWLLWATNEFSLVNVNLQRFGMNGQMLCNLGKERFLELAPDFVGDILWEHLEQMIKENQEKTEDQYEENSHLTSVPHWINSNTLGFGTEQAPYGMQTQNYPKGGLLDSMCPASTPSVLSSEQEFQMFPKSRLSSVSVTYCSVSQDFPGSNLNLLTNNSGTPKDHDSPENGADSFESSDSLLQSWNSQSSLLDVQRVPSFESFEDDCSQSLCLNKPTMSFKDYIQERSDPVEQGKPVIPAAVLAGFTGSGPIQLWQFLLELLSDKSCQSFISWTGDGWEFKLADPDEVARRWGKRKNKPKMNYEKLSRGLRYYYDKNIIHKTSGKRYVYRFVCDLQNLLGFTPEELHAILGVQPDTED
As to conditions: protein: recombinant; tags: N-terminal GST; dsDNA, one strand shown. The gist of the method:
as §1

A further test addresses T9, SPDEF (Homo sapiens, UniProt O95238 1-335).
T9 sequence: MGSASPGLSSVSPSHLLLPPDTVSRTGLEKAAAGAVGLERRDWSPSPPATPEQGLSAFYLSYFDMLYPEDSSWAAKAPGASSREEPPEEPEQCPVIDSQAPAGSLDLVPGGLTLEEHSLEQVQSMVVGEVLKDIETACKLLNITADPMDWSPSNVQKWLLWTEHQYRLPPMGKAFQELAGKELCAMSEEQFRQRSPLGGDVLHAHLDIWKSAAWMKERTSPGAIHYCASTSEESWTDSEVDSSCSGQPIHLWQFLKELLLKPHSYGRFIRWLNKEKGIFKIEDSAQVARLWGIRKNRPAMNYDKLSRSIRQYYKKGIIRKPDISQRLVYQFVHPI
The note with it: protein: recombinant; tags: N-terminal GST; dsDNA, one strand shown. In outline: as §1

The target in a further test is T10, ETV7 (Homo sapiens, UniProt Q9Y603 1-341).
T10 sequence: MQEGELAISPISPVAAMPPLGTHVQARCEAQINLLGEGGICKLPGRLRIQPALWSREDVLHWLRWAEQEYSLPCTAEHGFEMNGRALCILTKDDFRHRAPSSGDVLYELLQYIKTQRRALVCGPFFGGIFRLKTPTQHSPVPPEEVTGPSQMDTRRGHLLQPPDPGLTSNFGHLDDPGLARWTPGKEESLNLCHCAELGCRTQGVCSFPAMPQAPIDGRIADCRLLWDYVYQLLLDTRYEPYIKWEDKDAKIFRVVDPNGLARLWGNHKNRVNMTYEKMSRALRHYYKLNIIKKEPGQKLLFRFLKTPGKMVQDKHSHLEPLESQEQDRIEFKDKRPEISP
As to conditions: protein: recombinant; tags: N-terminal GST; dsDNA, one strand shown. The gist of the method:
as §1

The target of another test is T11, ELF5 (Homo sapiens, UniProt Q9UKW6-2 1-255).
T11 sequence: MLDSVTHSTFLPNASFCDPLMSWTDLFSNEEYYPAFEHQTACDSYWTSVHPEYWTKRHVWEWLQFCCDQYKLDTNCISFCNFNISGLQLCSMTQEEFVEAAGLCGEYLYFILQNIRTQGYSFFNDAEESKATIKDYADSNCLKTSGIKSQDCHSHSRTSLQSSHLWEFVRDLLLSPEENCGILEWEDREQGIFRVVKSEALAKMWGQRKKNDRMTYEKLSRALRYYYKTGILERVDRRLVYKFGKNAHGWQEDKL
As to conditions: protein: recombinant; tags: N-terminal GST; dsDNA, one strand shown. In outline:
as §1

Another test addresses T12, ETV3 (Homo sapiens, UniProt P41162-2 1-143).
T12 sequence: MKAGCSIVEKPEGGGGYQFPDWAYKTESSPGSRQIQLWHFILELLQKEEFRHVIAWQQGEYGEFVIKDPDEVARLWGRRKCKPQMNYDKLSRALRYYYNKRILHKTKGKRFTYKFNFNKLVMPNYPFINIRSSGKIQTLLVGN
As to conditions: protein: recombinant; tags: N-terminal GST; dsDNA, one strand shown. The gist of the method: as §1

The target in the next test is ETV6 (Homo sapiens, UniProt P41212 1-452). As to conditions: protein: recombinant; tags: N-terminal GST; dsDNA, one strand shown. The gist of the method: as §1
Chain of ETV6 (P41212 whole entry): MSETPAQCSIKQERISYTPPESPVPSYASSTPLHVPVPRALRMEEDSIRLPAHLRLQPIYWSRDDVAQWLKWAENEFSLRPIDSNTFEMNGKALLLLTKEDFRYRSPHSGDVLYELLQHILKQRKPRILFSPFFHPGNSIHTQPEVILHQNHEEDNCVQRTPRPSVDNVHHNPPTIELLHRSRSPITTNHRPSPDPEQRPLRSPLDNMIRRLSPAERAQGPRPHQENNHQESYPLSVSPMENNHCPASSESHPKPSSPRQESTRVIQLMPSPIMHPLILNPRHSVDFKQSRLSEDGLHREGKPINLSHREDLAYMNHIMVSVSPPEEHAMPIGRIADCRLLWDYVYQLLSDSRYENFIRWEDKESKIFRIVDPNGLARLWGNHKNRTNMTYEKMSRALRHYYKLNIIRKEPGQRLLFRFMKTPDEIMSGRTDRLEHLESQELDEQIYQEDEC

Chain of ELF4 (Q99607 whole entry): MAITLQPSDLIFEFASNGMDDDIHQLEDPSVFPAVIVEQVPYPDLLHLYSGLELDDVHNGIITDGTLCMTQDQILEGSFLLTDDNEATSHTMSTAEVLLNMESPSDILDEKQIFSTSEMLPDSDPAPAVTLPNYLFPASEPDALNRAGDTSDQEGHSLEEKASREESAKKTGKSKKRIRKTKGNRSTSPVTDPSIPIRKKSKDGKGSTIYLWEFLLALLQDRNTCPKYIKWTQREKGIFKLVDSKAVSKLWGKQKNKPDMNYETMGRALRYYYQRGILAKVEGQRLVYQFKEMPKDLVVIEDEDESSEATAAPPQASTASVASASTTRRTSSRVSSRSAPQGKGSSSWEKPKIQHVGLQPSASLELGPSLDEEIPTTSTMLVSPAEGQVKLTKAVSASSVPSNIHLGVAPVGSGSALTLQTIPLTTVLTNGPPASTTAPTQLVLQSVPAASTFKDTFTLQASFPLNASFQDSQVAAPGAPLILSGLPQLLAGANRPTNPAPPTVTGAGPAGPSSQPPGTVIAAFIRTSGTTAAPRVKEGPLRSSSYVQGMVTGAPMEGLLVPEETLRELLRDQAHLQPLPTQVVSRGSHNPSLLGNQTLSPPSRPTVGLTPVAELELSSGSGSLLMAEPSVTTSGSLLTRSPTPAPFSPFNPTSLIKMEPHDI
Chain of ETV1 (P50549 whole entry): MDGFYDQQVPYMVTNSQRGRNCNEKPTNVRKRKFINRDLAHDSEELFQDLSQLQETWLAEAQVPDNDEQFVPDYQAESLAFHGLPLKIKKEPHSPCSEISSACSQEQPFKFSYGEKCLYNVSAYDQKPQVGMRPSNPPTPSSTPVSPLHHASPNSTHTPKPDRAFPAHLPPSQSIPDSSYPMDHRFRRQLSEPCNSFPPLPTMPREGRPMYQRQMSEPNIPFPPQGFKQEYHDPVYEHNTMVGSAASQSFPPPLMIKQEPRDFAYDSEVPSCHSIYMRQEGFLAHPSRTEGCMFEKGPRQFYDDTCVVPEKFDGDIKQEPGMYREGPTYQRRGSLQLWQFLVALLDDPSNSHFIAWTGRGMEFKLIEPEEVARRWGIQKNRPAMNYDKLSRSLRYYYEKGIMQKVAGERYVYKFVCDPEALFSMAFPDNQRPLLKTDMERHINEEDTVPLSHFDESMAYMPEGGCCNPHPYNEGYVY
Chain of CRX (O43186 whole entry): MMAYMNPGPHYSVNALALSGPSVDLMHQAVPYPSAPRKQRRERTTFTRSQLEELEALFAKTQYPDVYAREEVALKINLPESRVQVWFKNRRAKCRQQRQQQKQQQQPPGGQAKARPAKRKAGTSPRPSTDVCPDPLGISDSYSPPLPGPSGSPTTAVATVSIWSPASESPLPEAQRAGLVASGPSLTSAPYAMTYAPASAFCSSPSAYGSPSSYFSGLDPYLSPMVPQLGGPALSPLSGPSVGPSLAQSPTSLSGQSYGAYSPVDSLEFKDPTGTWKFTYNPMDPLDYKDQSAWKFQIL
Chain of HSF1 (Q00613 whole entry): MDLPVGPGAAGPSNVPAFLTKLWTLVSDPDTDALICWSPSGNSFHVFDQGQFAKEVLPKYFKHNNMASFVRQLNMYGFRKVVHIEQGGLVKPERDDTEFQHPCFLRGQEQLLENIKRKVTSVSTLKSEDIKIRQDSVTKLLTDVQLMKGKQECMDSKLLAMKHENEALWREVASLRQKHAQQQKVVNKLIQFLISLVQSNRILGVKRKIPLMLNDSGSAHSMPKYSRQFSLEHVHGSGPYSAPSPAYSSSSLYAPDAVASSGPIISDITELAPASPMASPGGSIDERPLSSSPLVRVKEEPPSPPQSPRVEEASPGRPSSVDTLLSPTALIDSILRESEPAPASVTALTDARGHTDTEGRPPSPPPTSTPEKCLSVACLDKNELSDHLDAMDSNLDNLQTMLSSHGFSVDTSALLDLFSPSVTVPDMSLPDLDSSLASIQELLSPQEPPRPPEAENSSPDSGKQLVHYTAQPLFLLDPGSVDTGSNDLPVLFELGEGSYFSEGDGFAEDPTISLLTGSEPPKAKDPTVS

Turning to TTCCAA, the binding signal with FEV is 1.26 fold enrichment (6-mer frequency, TF over GST control); with ETV5, 1.18 fold enrichment (6-mer frequency, TF over GST control); with HSF1, 1.47 fold enrichment (6-mer frequency, TF over GST control); in the test with SPIC it was 1.31 fold enrichment (6-mer frequency, TF over GST control); with ELF4, 1.27 fold enrichment (6-mer frequency, TF over GST control); in the test with ELK4 it was 1.31 fold enrichment (6-mer frequency, TF over GST control). Also, the binding signal is 1.29 fold enrichment (6-mer frequency, TF over GST control) with ETV2; 1.16 fold enrichment (6-mer frequency, TF over GST control) with ELF3; 1.39 fold enrichment (6-mer frequency, TF over GST control) with CRX; 1.21 fold enrichment (6-mer frequency, TF over GST control) with ETV1; 1.27 fold enrichment (6-mer frequency, TF over GST control) with ERF; 1.3 fold enrichment (6-mer frequency, TF over GST control) with ETV3L. Further, the binding signal was 1.25 fold enrichment (6-mer frequency, TF over GST control) with ETS2; 1.29 fold enrichment (6-mer frequency, TF over GST control) with SPDEF; 1.27 fold enrichment (6-mer frequency, TF over GST control) in the test with ETV7; 1.21 fold enrichment (6-mer frequency, TF over GST control) with ELF5; 1.22 fold enrichment (6-mer frequency, TF over GST control) with ETV3; 1.29 fold enrichment (6-mer frequency, TF over GST control) in the test with ETV6.
